Screening results deposited in PubChem BioAssay by National Center for Advancing Translational Sciences (NCATS).
FBPA Giardia inh: blocks Giardia fructose-bisphosphate aldolase activity; Potency, µM (titrated, usually from 59.6 µM), inactives show at the top dose activity, negative = inhibition, most hits filed as inhibitors; A8B2U2; AID 2451; purified Giardia FBPA; actives 0.71% (n = 290,000); also: potency is read from the fitted curve at half-maximal effect; nearly all actives have a fitted effect of over 55% in size
Target sequence (A8B2U2 whole entry, looked up): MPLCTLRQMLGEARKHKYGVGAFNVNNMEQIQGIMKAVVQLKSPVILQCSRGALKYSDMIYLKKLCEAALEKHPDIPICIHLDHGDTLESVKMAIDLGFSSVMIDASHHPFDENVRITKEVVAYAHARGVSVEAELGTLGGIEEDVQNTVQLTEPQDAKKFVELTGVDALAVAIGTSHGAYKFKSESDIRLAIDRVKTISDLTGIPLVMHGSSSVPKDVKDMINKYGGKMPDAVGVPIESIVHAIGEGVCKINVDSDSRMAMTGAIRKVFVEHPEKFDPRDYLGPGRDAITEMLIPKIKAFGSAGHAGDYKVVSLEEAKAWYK
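Giardia FBPA (40 nM reagent) was preincubated 10 min at RT with compound (up to 57.5 uM final), then substrate plus GAPDH/TPI/NAD/arsenate coupling system with diaphorase/resazurin was added; resorufin fluorescence (525/598 nm) was read after 20 min.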
FMDV antiviral: blocks foot and mouth disease virus | AID 1159524 | FMDV antiviral cell-based qHTS | actives 1.2% (n = 410,000) | Potency, µM (highest dose often 57.9 µM), for inactives: at the highest dose activity change, negative = inhibition, most hits filed as inhibitors; calls by dose curve; tested in HEK293T cells; also: read-out not given here; potency is read from the fitted curve at half-maximal effect; nearly all actives have a fitted effect of over 45% in size
HCMV antiviral: inhibitors of human cytomegalovirus; activity change, negative = inhibition, % at 57.5 µM; actives 4.5% (n = 410,000); AID 1259415; HFF cells, HCMV-luciferase reporter, 72 h; hits give low values; in the data active = activity change below about -60%; inconclusive = no clear call, values can overlap the other calls; inactive = above about -39%
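Two compound doses tested in HFFs infected with HCMV-luciferase, MOI 1 PFU/cell, 72 h at 37C. Lysate luminescence read with OneGlo; data normalized against buffer-only and 10uM Salinomycin inhibitor controls.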
HCV inhibitor: blocks hepatitis C virus; actives 3.4% (n = 340,000); Huh7.5.1 HCVcc-Cre infection, luciferase reporter, 44 h; Potency, µM (doses to about 41.8 µM), inactives show at the top dose activity change, negative = inhibition, hits mostly inhibitors; AID 651820; also: potency is read from the fitted curve at half-maximal effect
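Cells (1,000/well) were plated 4 h before compound, then infected with HCVcc-Cre virus (~0.5 moi). After 44 h further culture, infection was read as luciferase luminescence following a 15 min substrate incubation at room temperature.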
Marburg entry inh: Marburg virus entry inhibition; actives 1.8% (n = 300,000); AID 540276; Potency, µM (titrated, usually from 37.8 µM), inactives show at the highest dose activity change, negative = inhibition, usual class: inhibitors; Marburg virus pseudotyped entry inhibition, cell reporter; calls by dose curve; tested in HEK293 cells; also: potency is read from the fitted curve at half-maximal effect
Lassa entry inh: Lassa virus entry inhibition; Lassa virus pseudotype entry inhibition, cell reporter; Potency, µM (titrated, usually from 37.9 µM), without a hit: at the highest dose activity change, negative = inhibition, hits mostly inhibitors; actives 1.2% (n = 300,000); AID 540256; calls by dose curve; tested in HEK293 cells; also: potency is read from the fitted curve at half-maximal effect; nearly all actives have a fitted effect of over 50% in size
* marks the source's active call; other numbers are inactive results; ? = inconclusive; / = no result given; [ ] = remark or other dose. A selection: hits, their analogues and other compounds. The true share with any hit is near 8.3%. Unless noted, calls follow the shape of the dose curve; as a rule, active = well fitted curve in the direction sought with a large enough effect; inconclusive = small, poorly fitted or top-dose-only effect, or another doubt; inactive = no such curve, though single readings can be large; an effect the other way counts as inactive or inconclusive. % is scaled to controls: 0 for no effect and ±100 for the full control effect.

SMILES	FBPA Giardia inh	FMDV antiviral	HCMV antiviral	HCV inhibitor	Marburg entry inh	Lassa entry inh
CCN(CCO)C(=O)c1cnn(-c2ncc3c(n2)-c2ccccc2CCC3)c1C1CC1	/	38%	/	/	/	/
COc1ccc([N+](=O)[O-])cc1N(CC(O)CN(CC(C)C)CC(C)C)S(=O)(=O)c1ccccc1 (centres undefined)	-15%	3%	76	-20%	12µM*	5%
COc1ccccc1-c1noc2nc(OCc3ccc(F)cc3)ccc12	/	/	15	/	/	/
O=C(Oc1ccccc1)N1CCC2(CC1)CCN(c1ccccc1)CC2	1%	-7%	/	/	/	/
COc1ccccc1CN1C(=O)C(=O)c2cccc(C)c21	/	-7%	51	/	10%[46.1 µM]	27%[46.1 µM]
COc1ccc(Cl)cc1NC(=O)COC(=O)C1=NNC(=O)CC1	/	-10%	-67*	?	8%	?
COc1ccc(-c2nc3cnc(N4CCN(C)CC4)nc3n(Cc3ccc(F)cc3)c2=O)cc1	1%	-13%	/	/	/	/
COc1ccc(C(CNC(=O)c2cccc(S(=O)(=O)N3CCCc4ccccc43)c2)N(C)C)cc1 (centres undefined)	/	-2%	-5	?	?	?
COc1ccc(OC)c(NC(=O)Cn2cnc3onc(-c4ccc(Cl)cc4)c3c2=O)c1	/	?	-11	/	?	15%[46.1 µM]
COc1cccc(NC(=O)c2ccc3nc(Cc4ccccc4)oc3c2)c1	/	-13%	-94*	/	/	-16%[46.1 µM]
Cc1oc(-c2cccc(Cl)c2)nc1CN1CCC(C(=O)NC2CC2)CC1	1%	-7%	-39	16%	/	/
Cc1ccc2sc3ccc(NC(=O)c4ccccc4Cl)cc3c(=O)c2c1	-15%	15%	-89*	8.9µM*	?	1%
CCCCCc1c(-c2ccc(Br)cc2)ncn1CCc1ccccc1OC	/	?	-104*	/	/	/
CC(C)(CO)NC(=O)c1cnn(-c2nccc(-c3ccc4c(c3)OCO4)n2)c1C1CC1	/	29%	/	/	/	/
Cc1ccc(C(=O)Nc2ccc(Cc3ccncc3)cc2)cc1[N+](=O)[O-]	-6%	?	-39	?	-28%	?
CC(C)C(C)(C#N)NC(=O)CSc1ncnc2sc(-c3ccccc3)cc12 (centres undefined)	-5%	/	-33	13µM*	-26%	-17%
CCC(=NCc1ccc2c(c1)OCO2)c1c(O)n(C2CCCCC2)c(=O)[nH]c1=O	2%	?	?	?	?	13µM*
COc1ccc2c(c1)CCc1c(C(=O)Nc3c(C)nn(Cc4ccccc4Cl)c3C)noc1-2	/	-3%	?	/	?	-19%[46.1 µM]
CC1(c2ccc(Cl)cc2)NC(=O)N(CC(=O)N2CCCC2)C1=O (centres undefined)	4%	-20%	-11	16µM*	13%	1%
CC(C)C(=O)N1CCN(c2nc(-c3ccc(Cl)cc3)cs2)CC1	-20%	-13%	-70*	?	/	/
O=C(NCCc1ccc(Cl)cc1)C1CCN(S(=O)(=O)c2ccc(Br)s2)CC1	4%	-16%	-38	10µM*	-21%[46.1 µM]	-16%
COc1ccc2c(c1)c(C(=O)N/N=C/c1cccc(Br)c1)c(C)n2C	20µM*	-21%	?	?	-10%	-21%
CCOC(=O)C1(CCOc2ccccc2)CCN(Cc2cccc(-n3cccn3)c2)CC1	-4%	?	-39	13µM*	?	?
Cc1ccc2c(CC(=O)OCc3nc(N)nc(Nc4ccccc4C)n3)coc2c1	-17%	-6%	-28	-20%	15µM*	-3%
CCc1ccc(Sc2cc(C(=O)NCc3ccccc3OC)c3ccccc3n2)cc1	/	-3%	?	/	/	?
SMILES	FBPA Giardia inh	FMDV antiviral	HCMV antiviral	HCV inhibitor	Marburg entry inh	Lassa entry inh
CC(C)(C)C(=O)Nc1nc2cc3c(cc2s1)OCO3	1%	0%	-73*	?	/	/
CCN(CC)S(=O)(=O)c1cccc(NC(=O)c2cc3ccccc3o2)c1	-2%	?	13	10µM*	9%	?
COc1ccc(S(=O)(=O)Nc2c(C)nn(C)c2C)cc1Br	/	-26%	-22	-26%	/	/
Cc1cc2nc(-c3ccc(SCC(=O)Nc4ccc5c(c4)OCCO5)nc3)[nH]c2cc1C	-12%	/	-68*	-19%	?	-16%
CN(C)c1ccc(/C=N/N=C/c2ccccc2O)cc1	-9%	-62%	-11	14%	5.6µM*	?
O=C(/C=C/c1ccccc1)C1C(=O)c2ccccc2C1=O	-9%	?	-9	?	9%	7%
O=[N+]([O-])c1ccc(/C=N/Nc2nc(N3CCCCC3)nc(N3CCCCC3)n2)o1	-11%	-29%	-30	14µM*	21µM*	?
CCN(C(=O)C(=O)Nc1ccc2nc3n(c(=O)c2c1)CCCCC3)c1ccc(F)cc1	/	-8%	-10	/	-26%[46.1 µM]	-10%[46.1 µM]
CC(=O)c1ccc(OCc2cc(C(=O)N3CCC(c4ccncc4)CC3)no2)cc1	5%	?	-81*	?	/	/
Cc1ccc(-c2cc(C(F)(F)F)n3nc(C(=O)N4CCN5CCCC5C4)cc3n2)cc1 (centres undefined)	10%	-2%	-24	?	?	1%[46.1 µM]
COc1ccc(/C=N/Nc2nc(Nc3ccccc3)nc(N3CCCC3)n2)cc1	4%	-11%	0	10µM*	5%[46.1 µM]	6%
CCC1(C2CCN(C(=O)c3coc4c3C(=O)CCC4)CC2)NC(=O)N(CCc2scnc2C)C1=O (centres undefined)	/	11%	/	/	/	/
C[C@@H]1CN(Cc2ccc3c(c2)CN(C(=O)c2ccc(Oc4ccccc4)o2)CCO3)C[C@H](C)O1	/	-16%	/	/	/	/
CCN(C(=O)c1cc2c(s1)-c1ccccc1S(=O)(=O)C2)c1cc(OC)ccc1OC	-8%	0%	1	10µM*	/	/
Cc1nc(-c2c(-c3ccc(O)cc3O)noc2C(F)(F)F)cs1	0%	35µM*	-67*	?	?	?
Cc1cc(C)cc([C@H]2C[C@]34CN(Cc5ccccc5)[S+](=O)([O-])[C@@H]3C[C@@H]2O4)c1	/	/	/	/	/	5%[46.1 µM]
CNc1ccccc1C(=O)N1CCc2c([nH]c3ccccc23)C1=O	-8%	44%	/	/	/	/
Cc1noc(/C=C/c2nn(C)cc2Cl)c1[N+](=O)[O-]	2%	?	-98*	?	/	/
COc1cccc(Cn2c(=O)c(-c3cccc(F)c3)nc3cncnc32)c1	-2%	-21%	/	/	/	/
COC(=O)C1=C(c2c(C)noc2C)C[C@@H]2CC[C@H]1N2C(=O)N1CCC(O)(c2ccc(Cl)cc2)CC1	/	-23%	-12	-17%	/	/
